# From PubChem BioAssay AID1220 (Sanford-Burnham Center for Chemical Genomics, 2008)
# Among all 190,000 compounds or so, about 1,300 (0.68%) were called active. This excerpt belongs to a sample that is enriched for actives. Unmarked numbers belong to inactive results. Rule as the data show it: active = inhibition above about 50%; inactive = the rest.
# Biological target: Mannose-6-phosphate isomerase (Homo sapiens) (UniProt P34949)
# Experiment: MPI inhibition at elevated mannose 6-phosphate – biochemical, fluorescence intensity, high mannose 6-phosphate, primary screen (AID 1220)
# Settings: recombinant PMI enzyme, coupled fluorescence intensity; at 20 µM; stronger effect = higher value
# Chain of Mannose-6-phosphate isomerase (Homo sapiens) (P34949 whole entry, looked up): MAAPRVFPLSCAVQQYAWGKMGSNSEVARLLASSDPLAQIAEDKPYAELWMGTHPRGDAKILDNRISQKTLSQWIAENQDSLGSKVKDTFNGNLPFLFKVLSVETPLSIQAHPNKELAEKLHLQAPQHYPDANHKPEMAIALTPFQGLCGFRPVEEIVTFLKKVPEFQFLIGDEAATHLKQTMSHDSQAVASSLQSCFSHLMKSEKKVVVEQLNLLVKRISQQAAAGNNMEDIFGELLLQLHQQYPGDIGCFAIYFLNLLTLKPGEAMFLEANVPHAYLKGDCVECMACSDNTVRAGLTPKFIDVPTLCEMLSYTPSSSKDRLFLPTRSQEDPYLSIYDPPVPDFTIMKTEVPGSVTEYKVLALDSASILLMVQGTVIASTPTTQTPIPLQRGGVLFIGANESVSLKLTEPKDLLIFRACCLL
row,Compound,inhibition
1,O=C(O)C1C(c2ccccc2)C(C(=O)Oc2ccccc2)C1c1ccccc1 (centres undefined),-2.4%
2,COc1ccc(OC)c(NC(=S)NCC(c2cccnc2)N2CCOCC2)c1 (centres undefined),2.4%
3,COc1ccc(S(=O)(=O)NCc2cccs2)cc1,-18.3%
4,Cc1ccc2cc(S(=O)(=O)NCCCN3CCOCC3)ccc2c1,4.1%
5,CC1(C)CC(=O)C(C2c3ccccc3Oc3ccccc32)C(=O)C1,52.9% (active)
6,CCn1c(Cc2cccs2)nnc1SCC(=O)NC(C)(C)C,-5.7%
7,CCOC(=O)C1CCCN(C(=O)c2cn(CC)c(=O)c3cc(OC)c(OC)cc23)C1 (centres undefined),-1.3%
8,CCOc1ccc(C(=O)NCC(=O)Nc2ccc(N3CCOCC3)cc2)cc1OCC,3.6%
9,O=C(CN(c1ccc(Br)cc1)S(=O)(=O)c1ccc(Cl)c([N+](=O)[O-])c1)NCCc1ccccc1,-3.9%
10,COc1ccc(N2CC(NC(=O)NCC(C)C)CC2=O)cc1 (centres undefined),7.2%
11,Cc1c(Cl)c([N+](=O)[O-])nn1CCCC(=O)N1CCN(c2ccccc2)CC1,-19.1%
12,CCOc1cc(NC(=S)NCC2CCCO2)c(OCC)cc1NC(=O)c1ccccc1F (centres undefined),53.9% (active)
13,Oc1ccccc1/C=N/Nc1cc(N2CCCC2)nc(N2CCCC2)n1,52% (active)
14,O=C(Cn1ccc([N+](=O)[O-])n1)N1CCc2ccccc21,6.2%
15,Cc1ccccc1-n1c(=O)cc(N2CCCCCC2)[nH]c1=O,62.9% (active)
16,Cc1cc(=O)[nH]c(N/N=C/c2ccc([N+](=O)[O-])cc2)n1,-4.6%
17,COCCNC(=O)CN(C(=O)Cn1nnc2ccccc21)c1ccc(F)c(Cl)c1,-5.3%
18,COc1ccc(CC(=O)Nc2ccc(-c3cn4ccc(C)cc4n3)cc2)cc1,-1.3%
19,N#CCCn1cc(C(=O)N2CCOCC2)c(-c2ccc3c(c2)OCCO3)n1,5.1%
20,Oc1c(Cl)cc(Cl)cc1C=Nc1ccc2c(c1)OCCO2,25%
21,CC(C)OCCCNc1ncc2c(n1)CC(c1cccs1)CC2=O (centres undefined),61.9% (active)
22,CC(C)N1CC=C2C(C#N)=C(N)C(C#N)(C#N)C(c3ccccc3)C2C1 (centres undefined),20.5%
23,Cc1ccc2cccc(O)c2[n+]1[O-],53.5% (active)
24,Clc1ccccc1Cc1noc(CN2CCCCC2CCc2ccccn2)n1 (centres undefined),16.4%

row,Compound,inhibition
1,Cc1ccc(-c2cc(C(=O)O)c3cc(Br)ccc3n2)o1,-44.6%
2,CCCCn1c(NC(C)=O)c(C#N)c2nc3ccccc3nc21,57% (active)
3,COc1cccc(C(=O)Nc2cccc(-c3ccc4nncn4n3)c2)c1OC,-2.3%
4,NC1CCCCC1N=Cc1c(O)n(CCc2ccc(F)cc2)c(=O)[nH]c1=O (centres undefined),2.4%
5,Cc1ccc(Oc2nc(-c3cccnc3)nc3ccccc23)c([N+](=O)[O-])n1,8.5%
6,COc1ccc(S(=O)(=O)N2CCN(CC(=O)Nc3ccc(F)c(F)c3)CC2)cc1,-16.5%
7,Cc1ccc(S(=O)(=O)/N=C2/C=C(Sc3ncn[nH]3)C(=O)c3ccccc32)cc1,88.3% (active)
8,C=CCNC(=S)NNC(=O)c1cccn(Cc2ccc(Cl)cc2Cl)c1=O,-10.6%
9,O=C1CCCC(O)=C1C=NCc1ccccc1,-2.2%
10,O=C(OCCOCCN=C1NS(=O)(=O)c2ccccc21)C1CC(=O)N(c2ccccc2)C1 (centres undefined),-2.6%
11,Nn1c(SCC(=O)NCc2ccccc2)nncc1=O,11.9%
12,O=c1[nH]c2cc3c(cc2cc1CN(CC1CCCO1)S(=O)(=O)c1ccccc1)OCCO3 (centres undefined),4.9%
13,CCOC(=O)c1c(C)oc2c1c1c(c3ccccc32)OCN(Cc2cccnc2)C1,67.3% (active)
14,O=c1c2cc(Br)ccc2nc(-c2ccc([N+](=O)[O-])cc2)n1O,-16.5%
15,O=C(NCCCN1CCOCC1)C(Sc1ccccc1)c1ccccc1 (centres undefined),9.2%
16,O=C1c2ccccc2C(=O)N1Cc1nc(-c2ccccc2)no1,-1.3%
17,CC12CC(NC(=O)N1c1cccc(C(=O)N3CCN(c4ccccn4)CC3)c1)c1ccccc1O2 (centres undefined),-3.4%
18,NC(=S)Nc1ccc2c(c1)OCO2,1.7%
19,CC(C)(C)c1nnc(N/N=C/c2ccccc2O)n(N)c1=O,-27.3%
20,CCN(CC)C(=O)N1c2ccccc2CC(N(CC)CC)c2ccccc21 (centres undefined),-19.4%
21,Cc1nn(-c2nc3ccccc3s2)c(N)c1-c1ccc(Cl)cc1,-4.7%
22,CCCc1c(C)c2c(C)[nH]nc2oc1=O,1.7%
23,N#CC1=C(N)SC(N)=C(C#N)C1c1c(Cl)cccc1Cl,6%
24,CN(CC(=O)Nc1ccc(F)cc1)c1ccc(S(=O)(=O)N2CCCC2)cn1,1.4%

row,Compound,inhibition
1,CN(Cc1ccccc1)c1ccc(S(=O)(=O)N2CCC(C(=O)O)CC2)cc1[N+](=O)[O-],10.6%
2,CCN(CCO)c1ccc(NC(=S)Nc2cccc(S(=O)(=O)N(C)C)c2)cc1,54.1% (active)
3,O=C(Nc1ccc2c(c1)OCO2)c1ccc(S(=O)(=O)NCC2CCCO2)cc1 (centres undefined),-2.4%
4,CNC(=O)CSc1nnnn1-c1cc(C)ccc1C,5.1%
5,COCCNC(=S)Nc1ccc2nc(N3CCCC3)cc(C)c2c1,12.4%
6,CCOc1ccc(N(C(=O)C2CCCO2)C2C=CS(=O)(=O)C2)cc1 (centres undefined),-4.8%
7,CC(=O)Nc1cccc(NC(=O)Nc2ccc(F)cc2F)c1,19.6%
8,CCOC(=O)c1sc(NC(=S)NC(=O)c2ccccc2Cl)c(C(=O)OCC)c1C,5.4%
9,CC(C)c1cccc(C(C)C)c1NC(=O)COC(=O)c1ccc(OCC(=O)Nc2cccc(C(F)(F)F)c2)cc1,10.7%
10,O=C1OC(Nc2ccc(Br)cc2F)c2ccccc21 (centres undefined),-12.4%
11,CC1CC(C)(C)Nc2ccc(OC(=O)c3ccco3)cc21 (centres undefined),25.5%
12,Cc1cccc(OCc2nnc(SCC(=O)Nc3ccc(C)c(C)c3)o2)c1,17.5%
13,CC1C(C#N)=C(N)OC2=C1C(=O)CC(c1ccccc1)C2 (centres undefined),10.5%
14,CCC(=O)Nc1cccc2cccnc12,1.3%
15,Cc1ccc(/C=C/C(=O)NCc2cccs2)cc1,-6.3%
16,O=C(Nc1ccc2nc(-c3ccccn3)c(-c3ccccn3)nc2c1)N1CCOCC1,62.6% (active)
17,CCN(CC)c1ccc(/C=N/Nc2cccc(C)c2)c(O)c1,-62.5%
18,O=c1cc(Nc2ccc3c(c2)OCCO3)[nH]c(=O)n1-c1ccc(Br)cc1,57.5% (active)
19,C(=N\Nc1nc(N2CCOCC2)nc(N2CCOCC2)n1)/c1ccncc1,-1%
20,C=CCn1c(=N)c(C(=O)OCC)cc2c(=O)n3cc(C)ccc3nc21,-2.4%
21,C=CCNc1nc(-c2c(C)nc3sccn23)cs1,55.2% (active)
22,CCN(CC)S(=O)(=O)c1ccc(N2C(=O)Nc3ccccc3N2O)cc1,-8.2%
23,CCOc1cc(NC(=S)NCCCN2CCOCC2)c(OCC)cc1NC(=O)c1ccccc1C,47.3%
24,Cc1ccc(NC(=O)CS(=O)CC(=O)NCCCN(C)c2ccccc2)cc1 (centres undefined),11.5%

row,Compound,inhibition
1,CCCCn1c(NC(=O)CC)c(C#N)c2nc3ccccc3nc21,13%
2,CC1(C)OC(C)(C)/C(=C/Nc2ccc(O)cc2)C1=O,52.5% (active)
3,OCCNC(=S)Nc1ccc(Oc2ccccc2)cc1,2.2%
4,Cc1cnc(C(=O)OCC(=O)N2CCN(C(=O)c3ccco3)CC2)cn1,6.1%
5,COc1cc(OC)c2c(c1)OC(c1ccc(OC)c(OC)c1)C(O)C2=O (centres undefined),1.6%
6,CCCSc1nc2c3c(sc2c(=O)[nH]1)CC(C)(CC)OC3 (centres undefined),4.6%
7,Cc1ccc2c(c1)C(O)(CC(=O)c1ccc(C)s1)C(=O)N2 (centres undefined),4.5%
8,O=S(=O)(c1ccc(NC(=S)Nc2ccccc2)cc1)N1CCOCC1,-2.7%
9,CON1C(=O)C(=O)N(OC)C(C)(C)C1(C)C,44.6%
10,CCc1ccc(OCC(=O)OCC(=O)c2ccc3c(c2)NC(=O)CO3)cc1,5%
11,Cc1ccc2sc(N(CCCN(C)C)C(=O)c3ccc(Br)s3)nc2c1C,-10.3%
12,CSc1nc2ccccc2n1CC(=O)Nc1cc(C(F)(F)F)ccc1N1CCOCC1,-1.6%
13,CCOC(=O)c1cc2c(ccn2C)n1Cc1cc(C)ccc1C,22.9%
14,Nc1nc2nccc(-c3ccccn3)n2n1,4.4%
15,CCOc1cc(N2CCOCC2)c(OCC)cc1NC(=O)Cc1ccccc1OC,51.7% (active)
16,CCOC(=O)c1nn(-c2ccc(C)c(C)c2)cc1O,12.2%
17,OCCCNC(=S)Nc1ccc2nccnc2c1,53.9% (active)
18,COc1ccccc1NC(=O)CC1S/C(=N/N=C2\CCCc3ccccc32)NC1=O (centres undefined),6.9%
19,C=CCOc1c(Br)cc(CNc2ccc(NC(=O)C(C)C)c(OC)c2)cc1OC,41.7%
20,Cc1c(Cl)cccc1NC(=O)CSc1nnc(CCNC(=O)OC(C)(C)C)o1,3.7%
21,COc1cc(/C=N\NC(=O)C2C(=O)NCC2c2ccccc2)cc(OC)c1O (centres undefined),50.9% (active)
22,COc1ccc(C2CC(c3c(Cl)cccc3Cl)n3nc(N)nc3N2)cc1 (centres undefined),56.3% (active)
